Source: PubChem BioAssay
dFosB act = activators of mouse delta FosB homodimer. purified delta FosB, TAMRA-CDK5 oligo fluorescence polarization; percent of positive-control signal above neutral wells. activation, % at 25 µM. 340,000 tested, 0.99% active;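 active means mean activation above about 17%, with every replicate also reaching it, limit read from the data, passing the limit was not always enough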
Target sequence (P13346 whole entry, looked up): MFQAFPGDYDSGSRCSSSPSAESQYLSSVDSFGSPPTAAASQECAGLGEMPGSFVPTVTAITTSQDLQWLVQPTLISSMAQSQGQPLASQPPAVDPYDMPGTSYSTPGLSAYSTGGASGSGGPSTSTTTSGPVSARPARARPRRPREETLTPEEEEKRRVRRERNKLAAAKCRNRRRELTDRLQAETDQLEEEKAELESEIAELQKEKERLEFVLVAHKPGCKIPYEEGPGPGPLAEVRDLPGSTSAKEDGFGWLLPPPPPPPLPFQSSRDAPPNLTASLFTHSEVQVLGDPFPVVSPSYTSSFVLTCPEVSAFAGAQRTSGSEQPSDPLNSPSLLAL
DNA FID counter = displaces DNA intercalator in HCV helicase counter-screen | inhibition, % at 7.9 µM | DNA fluorescent intercalator displacement, fluorescence | 290,000 tested, 0.17% active | AID 1845; in the data active means inhibition above about 37%;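 further: 0% = vehicle and 100% = reference compound; higher means more ethidium bromide displaced from hairpin DNA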
MEKK2wt PB1 HTS = raises or lowers MEK5 binding to wildtype human MEKK2 PB1 domain | bead flow cytometry, Alexa488-MEK5 binding to MEKK2 WT; actives lie on both sides | Q9Y2U5 | 290,000 tested, 1.1% active | binding response (% of control), % at 10 µM; in the data active means binding response below about 67% or above about 130%
MEKK3 PB1 HTS = raises or lowers MEK5 binding to the human MEKK3 PB1 domain; 290,000 tested, 1.4% active; bead-based flow cytometry, Alexa488-MEK5 binding to MEKK3; actives lie on both sides; 0 = blocked by unlabeled MEK5, 100 = vehicle; binding response (% of control), % at 10 µM; Q99759;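 active means binding response more than 3 SD above or below the average of its plate-row segment, actives on both sides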;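 further: Alexa488 bead fluorescence after subtracting the streptavidin-only scavenger bead signal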
MEKK2 mut-MEK5 = signal of MEK5 binding to mutant human MEKK2 PB1 domain; bead flow cytometry, Alexa488-MEK5 binding to MEKK2 mutant; percent response, % at 10 µM; 290,000 tested, 0.35% active; AID 1530; in the data active means percent response above about 24%, passing the limit was not always enough
MEKK2wt confirm = raises or lowers MEK5 binding to wildtype human MEKK2, retest; shares compounds with MEKK3 PB1 HTS; bead flow cytometry, Alexa488-MEK5 binding to MEKK2 WT; actives lie on both sides; binding response (% of control), % at 10 µM; 5,900 tested, 2.4% active; in the data active means binding response below about 16% or above about 210%; inactive means in between
MEKK2mut-MEK5 = signal of MEK5 binding to mutant human MEKK2, retest | percent response, % at 10 µM | shares compounds with MEKK3 PB1 HTS | AID 1893 | 5,900 tested, 2% active | bead flow cytometry, Alexa488-MEK5 binding to MEKK2 mutant; in the data active means percent response mostly above about 71%, no sharp cut-off; inactive means mostly below about 38%;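 further: higher means compound restores mutant binding toward wildtype level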
MEKK3-MEK5 inh = confirmation of inhibitors of MEK5 binding to human MEKK3; 5,900 tested, 1.8% active; binding response (% of control), % at 10 µM; bead flow cytometry, Alexa488-MEK5 binding to MEKK3; active compounds read low; AID 1894; shares compounds with MEKK3 PB1 HTS;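 active means binding response below 72% of control, or above a set upper limit, though filed actives all read lower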;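 further: 100% = DMSO only wells and 0% = binding blocked by excess unlabeled MEK5; lower values mean stronger disruption of MEK5 binding to MEKK3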
* marks the source's active call; other numbers are inactive results; . = no result given; ! = repeats disagree; [ ] = another dose, or the depositor's remark. Only some compounds are listed: those with a hit (about 2.9% of all), similar ones and a draw of the others.

SMILES	dFosB act	DNA FID counter	MEKK2wt PB1 HTS	MEKK3 PB1 HTS	MEKK2 mut-MEK5	MEKK2wt confirm	MEKK2mut-MEK5	MEKK3-MEK5 inh
CC(=O)Nc1ccc(S(=O)(=O)NCc2ccc(C)cc2)cc1	-4.0	-2.5	122.0	126.0*	7.0	97.0	-3.0	95.0
CSc1nc(Cl)cc(N(CCO)CCO)n1	-8.3	-2.0	105.0	103.0	25.0*	96.0	0.0	101.0
N=c1n(CCO)c2ccccc2n1CCOc1ccc(Cl)cc1Cl	4.0	14.3	148.0*	113.0	18.0	132.0	19.0	108.0
COc1cccc(-c2nn(C)c3sc(C(=O)NCCCN(C)Cc4ccccc4)cc23)c1	-22.9	21.6	147.0*	106.0	22.0	146.0	46.0	105.0
Clc1ccc(OCCCN2CCc3ccccc3C2)c(Br)c1	-1.6	16.1	134.0*	105.0	20.0	102.0	-1.0	101.0
O=C1NC2(CCCC2)N=C1c1ccc(F)cc1	-11.1	-1.4	118.0	122.0*	4.0	99.0	8.0	100.0
CN1C(=O)CSC1=NC12CC3CC(CC(C3)C1)C2	-5.5	-3.5	30.0*[inhibitor]	20.0*[inhibitor]	-17.0	107.0	2.0	107.0
CCN(Cc1ccncc1)C(=O)c1ccccc1NS(=O)(=O)c1ccc(F)cc1	-0.7	-24.8	94.0	100.0	-6.0	.	.	.
O=C(/C=C/c1ccccc1)N/C(=C/c1ccccc1)C(=O)N1CCCCC1	-10.6	-19.3	103.0	107.0	6.0	.	.	.
CC(C)c1ccc(N(CC(=O)NCc2ccco2)C(=O)CCC(=O)Nc2ccccn2)cc1	-8.1	-40.4	103.0	105.0	0.0	.	.	.
O=C(O)c1ccc(N2C(=O)Nc3ccccc3N2O)cc1	1.3	2.4	104.0	104.0	4.0	.	.	.
COc1cc(/C=N/NC(=O)c2ccc(Cl)cc2)ccc1OCC(=O)N1CC(C)OC(C)C1 (configuration not stated)	-11.5	-28.5	74.0	52.0*[inhibitor]	-4.0	102.0	1.0	103.0
CCN1CCN(Cc2ccc(NC(=O)c3ccc(C)c(NC(=O)c4ccno4)c3)cc2C(F)(F)F)CC1	-16.7	.	96.0	95.0	7.0	.	.	.
Cc1ccc(C(=O)N/N=C/c2ccc(-c3ccccc3[N+](=O)[O-])o2)cn1	2.1	3.7	94.0	101.0	3.0	.	.	.
CC(C)CCN1CCN(Cc2cnc(N3CCCC3)s2)CC1CCO (configuration not stated)	-12.9	0.6	102.0	106.0	6.0	.	.	.
CCCCOc1ccc(CC(=O)NCC(=O)O)cc1	3.1	-6.1	92.0	57.0*[inhibitor]	-2.0	99.0	3.0	105.0
CCc1nn(CC(=O)NCCCN2CCN(CC)CC2)c(=O)c2cc3occc3n12	-4.7	-1.1	101.0	96.0	0.0	.	.	.
CN(C(=O)COC(=O)/C=C/c1cn(-c2ccccc2)nc1-c1ccc2c(c1)OCCO2)C1CCS(=O)(=O)C1 (configuration not stated)	8.6	-21.2	97.0	97.0	-8.0	.	.	.
NC(=O)C1CCN(c2nc(-c3cccs3)cs2)CC1	-5.2	.	.	.	.	.	.	.
Cc1ccc(C(=O)NNc2cc(=O)n(C)c(=O)n2C)cc1C	-4.1	4.9	105.0	142.0*	0.0	102.0	-8.0	102.0
Nc1nnc(CSCc2ccc(Cl)cc2Cl)s1	-4.4	-5.2	106.0	130.0*	1.0	100.0	1.0	98.0
Cc1cccc(NC(=O)CCN2CCN(C)CC2)c1	-12.1	0.3	105.0	106.0	2.0	.	.	.
Cc1ccc(SC[C@H](Cc2ccccc2)N2CCN(CCc3ccccc3)CCC2=O)cc1	-0.1	.	142.0*	86.0	8.0	124.0	37.0	105.0
Cc1cc(F)ccc1S(=O)(=O)N1CCCOC1CNC(=O)C(=O)NC1CC1 (configuration not stated)	2.3	-7.7	105.0	102.0	2.0	.	.	.
COCCN1CCN(Cc2cn[nH]c2-c2cc3ccccc3o2)CC1	2.8	7.4	97.0	103.0	-7.0	.	.	.
SMILES	dFosB act	DNA FID counter	MEKK2wt PB1 HTS	MEKK3 PB1 HTS	MEKK2 mut-MEK5	MEKK2wt confirm	MEKK2mut-MEK5	MEKK3-MEK5 inh
CC1CCN(C(=O)C2CCC(C)(C(=O)O)C2(C)C)CC1 (configuration not stated)	-5.0	3.0	109.0	135.0*	1.0	105.0	-6.0	104.0
CCCCNc1cc(C)nc(NCc2ccccc2)n1	14.0	19.5	133.0	106.0	10.0	.	.	.
CC1CC(=O)Nc2ccccc2N1C(=O)CN1CCN(c2ccccc2)CC1 (configuration not stated)	-0.2	-6.0	-5.0*[inhibitor]	94.0	-4.0	99.0	-5.0	99.0
COc1ccc(/C=N/n2c(=O)[nH]c3c([nH]c4ccc(Cl)cc43)c2=O)cc1CN1CCCCC1	-2.0	1.3	127.0	101.0	11.0	.	.	.
COc1ccccc1N1CCN(S(=O)(=O)c2ccccc2F)CC1	-1.3	-17.0	63.0	45.0*[inhibitor]	-21.0	106.0	6.0	102.0
Cc1ccc2nc(N(CCCN(C)C)C(=O)c3ccco3)sc2c1	-17.2	4.0	121.0	231.0*	33.0	109.0	12.0	107.0
CN(C)CCNc1oc(COc2ccc(Cl)cc2Cl)nc1C#N	13.8	1.4	170.0*	114.0	55.0*	152.0	32.0	110.0
O=C1NC2(C=Cc3c(ccc4ccccc34)O2)Oc2ccccc21 (configuration not stated)	-6.9	0.5	2.0*[inhibitor]	2.0*[inhibitor]	-17.0	91.0	-2.0	96.0
COc1ccc(NC(=O)c2cc(S(=O)(=O)N3CCCC3)ccc2C)cn1	1.0	.	.	.	.	.	.	.
O=C(NCCc1ccccn1)c1cc(-c2ccc(Cl)c(Cl)c2Cl)nc2ccccc12	-1.1	-24.7	121.0	105.0	19.0	.	.	.
CN(CC(=O)Nc1ccc(Cl)c(C(F)(F)F)c1)C(=O)c1cc(=O)[nH]c2ccccc12	-21.5	.	.	.	.	.	.	.
COc1ccc(NC(=S)NC2CC3CCCC(C2)N3C2CC2)cc1 (configuration not stated)	-8.1	2.9	127.0	135.0*	7.0	105.0	-2.0	102.0
CN(C)CCCn1cnc2c(c1=N)C(c1ccccc1)c1ccc3ccccc3c1O2 (configuration not stated)	-9.2	17.0	170.0*	101.0	26.0*	194.0	64.0	103.0
Cc1cc(C)c2c(CN3CCOCC3)cc(=O)oc2c1	-2.3	-7.8	94.0	100.0	-7.0	.	.	.
NC(=Nc1ccc(N)cc1)C(N)=Nc1ccc(N)cc1	-3.9	4.9	94.0	94.0	9.0	.	.	.
C/C(=N\N1C(=O)CSC1=S)c1ccc(Br)cc1	4.3	21.3	91.0	99.0	-2.0	.	.	.
